Measured values from PubChem BioAssay.
A number with no mark means an inactive call. Active and inactive are the calls of the source. Rule as the data show it, unless noted: active = inhibition above about 36%; inactive = the rest.

How the values were obtained:
[1] = system: transactivating tegument protein VP16 (Human herpesvirus 1); experiment: compounds suppressing VP16-driven luciferase signal – cell-based, luminescence, single concentration, counter-screen for SRC2 inhibitor project (AID 652007); settings: cell-based VP16 transactivation luciferase reporter, at 8.9 µM, hits give high values
[2] = target: Nuclear receptor coactivator 2 (Homo sapiens) (UniProt Q15596); experiment: inhibition of GAL4-SRC2 driven luciferase expression – cell-based, luminescence, HEK293, triplicate, confirmation (AID 652008;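 active = mean inhibition above 46.5%, the solvent-only control mean plus 3 SD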;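 also: 0% = DMSO-treated cells and 100% = Gossypol at 36 µM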); settings: HEK293 GAL4-SRC2 luciferase reporter, at 8.9 µM, hits give high values
Nuclear receptor coactivator 2 (Homo sapiens), sequence (Q15596 whole entry, looked up, the tested form may be a part): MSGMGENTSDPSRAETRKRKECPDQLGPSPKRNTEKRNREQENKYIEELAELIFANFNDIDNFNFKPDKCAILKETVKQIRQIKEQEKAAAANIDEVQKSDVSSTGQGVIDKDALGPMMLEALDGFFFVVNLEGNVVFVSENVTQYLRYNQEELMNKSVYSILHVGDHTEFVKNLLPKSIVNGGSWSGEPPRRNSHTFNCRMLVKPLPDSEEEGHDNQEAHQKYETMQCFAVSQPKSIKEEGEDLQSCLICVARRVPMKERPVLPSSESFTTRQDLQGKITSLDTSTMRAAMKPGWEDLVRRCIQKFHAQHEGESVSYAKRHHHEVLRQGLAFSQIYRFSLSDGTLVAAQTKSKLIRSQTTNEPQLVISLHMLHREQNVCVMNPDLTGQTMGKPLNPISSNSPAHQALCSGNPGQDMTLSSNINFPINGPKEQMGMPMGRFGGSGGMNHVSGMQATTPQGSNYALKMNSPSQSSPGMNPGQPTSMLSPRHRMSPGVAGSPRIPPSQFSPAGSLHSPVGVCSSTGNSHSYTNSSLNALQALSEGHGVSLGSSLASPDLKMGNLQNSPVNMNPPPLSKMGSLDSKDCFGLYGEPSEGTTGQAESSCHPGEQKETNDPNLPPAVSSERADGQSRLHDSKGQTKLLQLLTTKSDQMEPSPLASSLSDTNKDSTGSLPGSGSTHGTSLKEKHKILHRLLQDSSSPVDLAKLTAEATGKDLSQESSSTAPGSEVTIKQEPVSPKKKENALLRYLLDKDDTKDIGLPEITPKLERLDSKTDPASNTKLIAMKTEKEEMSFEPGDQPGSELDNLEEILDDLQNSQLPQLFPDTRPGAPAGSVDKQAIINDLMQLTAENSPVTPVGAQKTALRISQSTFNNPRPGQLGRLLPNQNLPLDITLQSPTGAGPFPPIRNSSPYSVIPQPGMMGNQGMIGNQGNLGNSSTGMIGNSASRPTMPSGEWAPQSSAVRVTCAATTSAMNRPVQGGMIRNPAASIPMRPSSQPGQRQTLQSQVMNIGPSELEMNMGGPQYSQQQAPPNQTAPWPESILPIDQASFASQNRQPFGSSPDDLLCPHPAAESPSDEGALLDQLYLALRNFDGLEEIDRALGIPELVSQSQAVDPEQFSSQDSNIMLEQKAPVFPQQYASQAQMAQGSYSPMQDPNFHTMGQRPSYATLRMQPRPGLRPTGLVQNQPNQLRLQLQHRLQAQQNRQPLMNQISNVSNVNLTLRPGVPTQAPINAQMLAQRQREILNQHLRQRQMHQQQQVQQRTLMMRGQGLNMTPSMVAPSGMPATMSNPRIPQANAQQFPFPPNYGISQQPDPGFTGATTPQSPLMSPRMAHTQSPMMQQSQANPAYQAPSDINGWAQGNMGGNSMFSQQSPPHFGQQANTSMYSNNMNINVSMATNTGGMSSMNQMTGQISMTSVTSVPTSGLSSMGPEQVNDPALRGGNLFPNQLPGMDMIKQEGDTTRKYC

## COCc1cc(C)[nH]c(=O)c1C(=O)NC12CC3CC(CC(C3)C1)C2
[1]
  inhibition: 15.4%
[2]
  inhibition: -11%

## O=C(Nc1ncn[nH]1)c1ccc(Cl)c(S(=O)(=O)Nc2ccc(Cl)cc2)c1
[1]
  inhibition: -5.84%
[2]
  inhibition: 5.69%

## CC(=O)Nc1cc(=O)c2cccnc2[nH]1
[1]
  inhibition: -8.33%
[2]
  inhibition: -9.24%

## CCCC(=O)Nc1cccc(NC(=O)c2ccccc2Br)c1
[1]
  inhibition: -0.46%
[2]
  inhibition: -17.8%

## CC(C)=CCc1c(O)ccc2c1OC(c1ccc(O)c(O)c1)CC2=O (centres undefined)
[1]
  inhibition: 10.7%
[2]
  inhibition: 56.9% (active)

## NNC(=O)COc1ccc(C(F)(F)F)cc1
[1]
  inhibition: -3.76%
[2]
  inhibition: 4.91%

## CN(Cc1ccccc1F)C(=O)C1CCC(CNS(=O)(=O)c2cccc3cccnc23)CC1 (centres undefined)
[1]
  inhibition: 3.95%
[2]
  inhibition: -2.23%

## CCOC(=O)C1CCCN(C(=O)CCNS(=O)(=O)c2ccc(Br)cc2)C1 (centres undefined)
[1]
  inhibition: 10.6%
[2]
  inhibition: -4.97%

## Cc1ccc(C)c(NC(=O)COc2coc(CN3CCc4ccccc4C3)cc2=O)c1
[1]
  inhibition: -2.11%
[2]
  inhibition: 22.7%

## Cc1ccc(NC(=O)C2(C)CCN2C(=O)CC(c2ccccc2)c2ccccc2)cc1 (centres undefined)
[1]
  inhibition: -6.43%
[2]
  inhibition: -7.67%

## C=CCN(CC#CCN(C)C(=O)c1cccn1C(=O)OC(C)(C)C)Cc1ccc(OC)cc1OC
[1]
  inhibition: -6.71%
[2]
  inhibition: -1.62%

## C[C@@H]1CNCCN1c1ccc(N2CCN(Cc3ccccc3)[C@@H](C)C2)c(C#N)c1
[1]
  inhibition: 15.5%
[2]
  inhibition: 17.3%
